Source: PubChem BioAssay
Hits are enriched below; roughly 4.2% of the tested compounds scored in any of these assays.
NALP3 yeast inh: NALP3 inhibition in yeast; Yeast reconstituted NLRP3/ASC/caspase-1, beta-gal luminescence, 24 h; inhibition, % at 10 µM; actives 0.39% (n = 330,000); AID 2825;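 active = inhibition of 50% or more; inactive = inhibition below 50%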
TIM10 inh: inhibits growth of TIM10 yeast strain; S. cerevisiae TIM10 strain growth, BacTiter-Glo luminescence, 24 h; inhibition, % at 10 µM; actives 1.4% (n = 330,000); AID 463195;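 active = inhibition of 40% or more at the single tested concentration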;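 note: wild-type TIM10 isogenic control strain grown at permissive 25 °C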
tim10-1 inh: inhibits growth of tim10-1 mutant yeast | S. cerevisiae tim10-1 ts strain growth, BacTiter-Glo, 24 h | inhibition, % at 20 µM | actives 2.2% (n = 330,000);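 active = inhibition of at least 40%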;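 note: mutant grown at 25 °C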
PfHsp90 set2: growth inhibition of yeast expressing Plasmodium Hsp90 | S. cerevisiae expressing PfHsp90, BacTiter-Glo ATP, 48 h; yeast lacking PDR1 and PDR3 efflux regulators | inhibition, % at 9.4 µM | actives 0.32% (n = 310,000) | AID 504621;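 active = every replicate shows inhibition above about 80%, whatever the replicate mean, limit read from the data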
tim23-1 inh: tim23-1 yeast growth inhibition. AID 463212. S. cerevisiae tim23-1 growth, BacTiter-Glo luminescence, 24 h. actives 1.3% (n = 330,000). inhibition, % at 20 µM;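 active = growth inhibition of the mutant yeast at or above 50%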;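 note: temperature-sensitive mutant grown at 25 °C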
NALP1 yeast inh: inhibitors of NALP1 inflammasome in yeast; AID 2071; S. cerevisiae NALP1/ASC/caspase-1 growth, X-gal OD620, 72 h; inhibition, % at 10 µM; actives 0.61% (n = 280,000); in the data active = inhibition mostly above about 24%, no sharp cut-off; inactive = mostly below about 32%
TIM10 conf: TIM10 yeast growth inhibition, confirmed. shares compounds with TIM10 inh. S. cerevisiae tim10 strain growth, BacTiter-Glo luminescence, 24 h. inhibition, % at 10 µM. actives 63% (n = 4,600);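 active = inhibition of yeast growth at or above a set limit in either of two replicates at 10 µM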; note: this counterscreen used the strain with wild-type TIM10
A number is an active result; - = inactive; . = no result given.

SMILES	NALP3 yeast inh	TIM10 inh	tim10-1 inh	PfHsp90 set2	tim23-1 inh	NALP1 yeast inh	TIM10 conf
Fc1ccccc1NC(=S)NN(Cc1ccccc1)c1ccccc1	-	44	-	-	-	-	38
CCc1ccc(NC(=O)C2=CC=CN3CCS(=O)(=O)N=C23)cc1	-	-	-	-	-	.	.
C=CCn1c(=O)/c(=C/c2ccc(F)cc2)s/c1=C(\C#N)c1nnc2n1CCCCC2	-	44	-	-	-	-	40
O=C(CC1CCC1)Nc1cccc2c([N+](=O)[O-])cccc12	-	-	-	.	-	.	.
Cn1c(O)c(C2=c3ccccc3=NC2=O)sc1=Nc1ccc(Cl)cc1	-	49	-	-	-	-	-
CC(C)(C)c1ccc(NC(=O)Cn2cnc3cc([N+](=O)[O-])ccc3c2=O)cc1	-	-	-	-	-	-	.
O=C(Nc1ccccc1)c1ccc(S(=O)(=O)N2CCCC2)cc1	-	-	-	-	-	-	.
CCOc1ccc(NC(=O)c2nn(C)c(C(=O)Nc3ccc(OCC)cc3)c2[N+](=O)[O-])cc1	-	93.5	-	-	-	-	-
Cn1c(SCc2ccc3c(c2)OCO3)nnc1-c1ccccc1	-	97.1	-	-	-	.	-
CCOc1ccc(/C=N/NC(=S)Nc2c(C)cccc2C)cc1	-	52.1	-	-	-	-	-
Cc1cc(N=Cc2c(O)n(-c3ccc4c(c3)OCO4)c(=O)c3ccccc23)ccn1	-	53.2	-	-	-	-	36.5
O=C(Nc1nccs1)c1ccc(-c2ccccc2Cl)o1	-	47	-	-	-	-	-
COc1ccc(/C=C/C(=O)c2ccc(Cl)cc2)c(OC)c1	-	44.0	-	-	-	-	-
C=CCn1c(SCC(=O)N(CCO)CCO)nc2sc3c(c2c1=O)CCC3	-	-	-	-	-	-	.
O=C(Nc1ccc2c(c1)ncn2-c1ccccc1)c1ccco1	-	51	-	-	-	-	50
CNC(=O)c1nn(C)c(=O)[nH]c1=O	.	.	.	-	.	.	.
COc1ccc(C(=O)NCCS(=O)(=O)NC2CCCC2)cc1	-	41	-	-	-	.	-
COc1ccc(CCNC(=O)CN(c2cc(C)cc(C)c2)S(=O)(=O)c2c(C)noc2C)cc1OC	-	-	-	-	-	-	.
O=C(/C=C/c1ccc(F)cc1)NCCC1=CCCCC1	-	-	-	-	-	-	.
COc1cccc(-n2nnnc2S(C)(=O)=O)c1	-	59	-	-	-	-	48
COc1ccccc1/C=N\N=C(\N)c1ccccn1	-	-	-	-	-	-	.
CCc1cc(C(=O)Cc2ccc(F)cc2)c(O)cc1O	-	-	-	-	-	-	.
Cc1ccc(S(=O)(=O)N[C@@H](Cc2ccccc2)C(=O)N2CCC[C@@H]2C(=O)O)cc1	-	-	-	-	-	-	.
CCOc1ccc(C(C)=O)cc1COC(=O)CCc1cc(OC)c(OC)c(OC)c1	-	-	-	-	-	-	.
C=CCn1c(-c2cc(-c3ccccc3)sc2N)n[nH]c1=S	-	48.4	-	-	-	-	-
SMILES	NALP3 yeast inh	TIM10 inh	tim10-1 inh	PfHsp90 set2	tim23-1 inh	NALP1 yeast inh	TIM10 conf
COC(=O)c1ccc(COc2ccc(/C=C(\C#N)c3nc4ccccc4[nH]3)cc2OC)o1	-	54	-	-	-	-	33
CCOC(=O)c1c(C)[nH]c(C(=O)COc2ccc3ccc(=O)oc3c2)c1C	-	-	-	-	-	.	.
CCOC(=O)CCN1C(=O)c2ccccc2Sc2ncccc21	-	-	-	-	-	-	.
COc1ccc(N(C(=O)c2ccco2)S(=O)(=O)c2ccc(F)cc2)cc1	-	42.5	-	-	-	-	-
CC/C(=N\NC(=O)Nc1ccccc1)c1ccccc1	-	-	-	-	-	-	.
CC(NC(=O)c1ccc(NC(=O)CC2SC(N3CCCC3)=NC2=O)cc1)c1ccccc1 (stereo not given)	-	-	-	-	-	.	.
COc1ccc2nc(NC(=O)c3sc4nc(C)cc(C)c4c3N)sc2c1	-	-	-	-	-	.	.
